PubChem BioAssay (NCI)
Compounds without any hit were thinned out: in the full panel of roughly 83,000, 20% have a hit.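 48-hour exposure, single concentration, 96-well plates; percent growth endpoint where 0 means no net growth. Active: below 10.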 A number with no mark means an inactive call. Calls of active or inactive are those of the source.

Each compound was assayed on U251 CNS (assay: NCI-60 one-dose screen, 48 h (100 = growth as untreated, 0 = no growth, -100 = all killed)). Conditions: 10 µM unless noted.
Protocol: Growth inhibition of the U251 human tumor cell line is measured as a screen for anti-cancer activity. Cells are grown in 96 well plates and exposed to the test compound for 48 hours. Compounds are tested at a single concentration, which is 10^-5 M for most compounds. The reported endpoint is percent growth (GI% or GIPRCNT), where numbers from 0 - 100% represent growth inhibition, and numbers from -100% - 0 represent cell death. For example, a value of 40 represents 60% growth inhibition. A value of 0 means no net growth occurred over the course of the experiment. A value of -40 indicates 40% of cells at the beginning of the experiment died by the end of the experiment. A value of -100 means all cells are dead at the end of the experiment.
NCI-60 Human Tumor Cell Lines Screen was performed using the standard one-dose NCI protocol, which is described in more detail at https://dtp.cancer.gov/discovery_development/nci-60/default.htm.
Compounds with GIPRCNT values below 10 were considered active. Activity score was based on GIPRCNT using the following formula: […]
Score is 0 for GIPRCNT values of 100 or above, 50 for GIPRCNT values of 0, and 100 for GIPRCNT values of -100.

Compound | growth
Cc1ccc(-c2csc(NC(=O)c3ccccc3CN3C(=O)c4ccccc4C3=O)n2)cc1 | 95.5%
CC1(C)[C@@H](O[C@@H]2OC[C@@H](O[C@@H]3O[C@H](CO)[C@@H](O)[C@H](O)[C@H]3O[C@@H]3OC[C@@H](O)[C@H](O)[C@H]3O)[C@H](O)[C@H]2O[C@@H]2O[C@H](CO)[C@@H](O)[C@H](O)[C@H]2O)CC[C@]2(C)[C@H]3CC[C@]45OC[C@@]6(CC[C@](C)(C=O)C[C@H]64)[C@H](O)C[C@@]5(C)[C@]3(C)CC[C@@H]12 | -89.8% (active)
O=C1/C=C/[C@@H](O)[C@@H]2C[C@@H](O)C[C@H]2/C=C/CCC[C@@H](O)CCO1 | 92.3%
CCN1CCN(C(=O)[C@]23CC[C@@H](C)[C@H](C)[C@@H]2C2=CC[C@@H]4[C@@]5(C)C/C(=C/c6cccnc6)C(=O)C(C)(C)[C@@H]5CC[C@@]4(C)[C@]2(C)CC3)CC1 | 27.9%
COc1ccc(/C=C/C(=O)c2cc(OC)c(OC)c(OC)c2)cc1OCC(=O)Nc1nc2ccc(OC(F)(F)F)cc2s1 | -45.9% (active)
O=C1/C(=C\c2ccccn2)c2ccccc2N1c1c(Cl)cccc1Cl | -2.48% (active)
COC1=C(C)C(=O)N2[C@@H]1[C@H](c1ccccc1)OC21C=CC(=O)C=C1 | 26.2%
Nc1ccc(-c2csc(-n3[nH]c(=O)ccc3=O)n2)cc1 | 100%
Cc1c2ccncc2c(C)c2c1c1cc(CO)ccc1n2C | -10.8% (active)
Cc1ccc(-c2nc(N3CCNCC3)c3oc(-c4ccc(C)cc4)nc3n2)cc1 | -98.5% (active)
COc1ccc(-c2n[nH]c(=O)c3nc(NC(=S)Nc4ccc(Oc5ccccc5)cc4)sc23)cc1 | 83.3%
CC(C)(C)n1cc(-c2ccnc(NCCNS(=O)(=O)c3ccc(O)cc3)c2)c(-c2cccc(O)c2)n1 | 82.4%
O=C(CCCCCNC(=O)c1cc(=O)c(O)co1)Nc1ccccc1 | 89.9%
CCOc1c(OC)cc2c(c1O)C(=O)N[C@@H]1[C@@H](O)[C@@H](O)[C@H](O)C[C@@H]21 | 96.7%
COc1ccccc1N(C(C)=O)C1=C(Cl)C(=O)c2ccccc2C1=O | 8.36% (active)
Cc1ccc(C)c2c(C)c(C(=O)Nc3cccc(-n4cccn4)c3)oc12 | 70.9% [50 µM]
Cc1cn(-c2cc(NC(=O)c3cncc(C#Cc4c(N)ncc5ccc(F)cc45)c3)cc(C(F)(F)F)c2)cn1 | 80.4%
CCCCCCCC/C=C\CCCCCCCCOc1ccc(CC(=O)NCC[N+]2(C)CCOCC2)cc1 | 15.4%
N#Cc1c(Nc2ccc(N3CCOCC3)cc2)nc(SCC(=O)c2ccc(Br)cc2)nc1-c1ccccc1 | 101%
CCN1CCN(c2cc(C)nc(N(CCNc3ccnc4cc(Cl)ccc34)Cc3ccc4c(c3)OCO4)n2)CC1 | -50.4% (active)

Compound | growth
COc1cccc(Nc2ncnc3cc(NC(=O)CCl)ccc23)c1 | -99.2% (active)
Cc1nc2cc(O)c(O)cc2cc1Oc1ccc(NC(=O)Nc2ccc(Cl)c(Cl)c2)cc1 | 41.4%
O=C1Nc2c(C(=O)O)cccc2/C1=N/c1n[nH]c(=S)s1 | 84.9%
C[C@H](CCCC(=O)NCC#CCN1CCN(C)CC1)[C@H]1CC[C@H]2[C@@H]3CC[C@@H]4CC(=O)CC[C@]4(C)[C@H]3CC[C@]12C | 88%
N#CC1CCc2c(c(-c3ccc4nc(N)sc4c3)nc3ccc4[nH]ncc4c23)C1 (stereo not given) | 46.7%
CCOC(=O)c1c(C)nc2c(c1N)/C(=C/c1ccc(OC)cc1)C(=O)N2Cc1ccccc1 | 50.7%
CCN1C(=O)N(CC)C2C1N=C(SCc1ccc(Cl)cc1)N2/N=C/C=C/c1ccccc1OC (stereo not given) | 68.8%
COc1ccc(Oc2nc(Nc3ccc(N4CCOCC4)cc3)ncc2NC(=O)Nc2cc(OC)cc(OC)c2)cc1 | -35.8% (active)
CC1C=CC(OC(=O)C(C)(O)CCC(O)(C(=O)OC2CC(O)C(C(C)C)CC2(C)O)C(C)C)(C(C)C)CC1 (stereo not given) | -94.2% [4.63 µM] (active)
C#CCn1cnc2cnc(Nc3cccc(NC(=O)C=C)c3)nc21 | 75.5% [6.25 µM]
CCCCC#Cc1c(I)n(C)c(=O)[nH]c1=O | 2.73% (active)
CCOC(=O)c1c(C)nc2ccccc2c1/C=C/c1ccccc1 | 79.7%
CC1C(/C=N/NC(N)=S)C(C#N)(C#N)C1(C#N)C#N (stereo not given) | 102%
COc1ccc(C(=O)/C=C/c2ccc(N3CCCCC3)cc2)cc1OC | 95.6%
COc1cc(C(=O)n2nc(N3CCOCC3)c3cc(-n4cccc4)ccc32)cc(OC)c1OC | 68.7%
N[C@H]1CCC[C@@H]1NCCCCN1C(=O)c2cccc3cc([N+](=O)[O-])cc(c23)C1=O | 42.1%
CC1=C(CCC(C)NCc2ccc(OCCCN3CCCCC3)cc2)C(C)(C)CCC1 (stereo not given) | -85.6% (active)
O=C(Nc1ccc(Br)cc1)C1=NCCCCN1 | 91.6%
CCC1S/C(=N\N=C(\C)c2cc3cc(Cl)ccc3o2)N(c2ccccc2)C1=O (stereo not given) | 99%
C[C@@H]1O[C@@H](O[C@@H]2C[C@H](c3ccc4c(c3O)C(=O)C3=C(C4=O)[C@@]4(O)C(=O)C[C@](C)(O)C[C@@]4(O)C=C3)O[C@H](C)[C@H]2O)CC[C@@H]1O[C@H]1C[C@@H](O)[C@H](O)[C@@H](C)O1 | 98.7%
